# Test results taken from ChEMBL document CHEMBL3988442, “University of Dundee, Small-Polar-MMV Screening Library” (2021).
# For some assays here: Potency and affinity values are given separately.
# Tests used:
# Parameters in all cases: scale not given: direction of the effect not stated beside the values
# [1] = biological target: Protein translocase subunit SecA (Escherichia coli (strain K12)) (UniProt P10408); test: Assay to Identify E. coli SecA ATPase Inhibitors; type: functional; conditions: 30 µM
# Chain of Protein translocase subunit SecA (Escherichia coli (strain K12)) (P10408 whole entry): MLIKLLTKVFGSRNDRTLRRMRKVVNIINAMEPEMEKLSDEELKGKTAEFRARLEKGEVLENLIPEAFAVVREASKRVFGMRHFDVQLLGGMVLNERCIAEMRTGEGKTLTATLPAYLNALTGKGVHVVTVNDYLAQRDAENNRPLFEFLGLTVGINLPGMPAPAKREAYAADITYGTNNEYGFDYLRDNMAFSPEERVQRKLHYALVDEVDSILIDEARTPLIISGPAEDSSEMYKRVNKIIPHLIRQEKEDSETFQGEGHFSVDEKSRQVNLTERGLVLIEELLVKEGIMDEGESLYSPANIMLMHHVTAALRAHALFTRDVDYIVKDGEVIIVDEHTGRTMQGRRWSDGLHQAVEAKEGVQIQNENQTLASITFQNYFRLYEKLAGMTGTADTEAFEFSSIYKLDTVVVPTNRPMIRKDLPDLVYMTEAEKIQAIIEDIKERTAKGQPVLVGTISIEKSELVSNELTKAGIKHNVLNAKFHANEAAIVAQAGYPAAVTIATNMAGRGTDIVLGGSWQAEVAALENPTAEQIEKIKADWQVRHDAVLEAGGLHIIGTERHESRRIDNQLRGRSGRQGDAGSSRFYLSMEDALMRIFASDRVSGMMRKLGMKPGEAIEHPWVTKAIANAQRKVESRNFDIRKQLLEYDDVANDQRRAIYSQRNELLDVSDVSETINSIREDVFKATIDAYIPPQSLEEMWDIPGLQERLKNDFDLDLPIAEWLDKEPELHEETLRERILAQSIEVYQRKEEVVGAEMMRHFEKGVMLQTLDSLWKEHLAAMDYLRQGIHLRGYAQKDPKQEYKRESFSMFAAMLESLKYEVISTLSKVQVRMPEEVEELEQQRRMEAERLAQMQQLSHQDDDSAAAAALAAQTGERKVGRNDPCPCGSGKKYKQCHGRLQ
# [2] = biological target: T1, Ubiquitin-activating enzyme e1, putative (Leishmania donovani (strain BPK282A1)) (UniProt E9BSI1); test: Leishmania donovani Ubiquitin Activating Enzyme (LdE1); type: functional; conditions: 30 µM
# T1 sequence (whole entry): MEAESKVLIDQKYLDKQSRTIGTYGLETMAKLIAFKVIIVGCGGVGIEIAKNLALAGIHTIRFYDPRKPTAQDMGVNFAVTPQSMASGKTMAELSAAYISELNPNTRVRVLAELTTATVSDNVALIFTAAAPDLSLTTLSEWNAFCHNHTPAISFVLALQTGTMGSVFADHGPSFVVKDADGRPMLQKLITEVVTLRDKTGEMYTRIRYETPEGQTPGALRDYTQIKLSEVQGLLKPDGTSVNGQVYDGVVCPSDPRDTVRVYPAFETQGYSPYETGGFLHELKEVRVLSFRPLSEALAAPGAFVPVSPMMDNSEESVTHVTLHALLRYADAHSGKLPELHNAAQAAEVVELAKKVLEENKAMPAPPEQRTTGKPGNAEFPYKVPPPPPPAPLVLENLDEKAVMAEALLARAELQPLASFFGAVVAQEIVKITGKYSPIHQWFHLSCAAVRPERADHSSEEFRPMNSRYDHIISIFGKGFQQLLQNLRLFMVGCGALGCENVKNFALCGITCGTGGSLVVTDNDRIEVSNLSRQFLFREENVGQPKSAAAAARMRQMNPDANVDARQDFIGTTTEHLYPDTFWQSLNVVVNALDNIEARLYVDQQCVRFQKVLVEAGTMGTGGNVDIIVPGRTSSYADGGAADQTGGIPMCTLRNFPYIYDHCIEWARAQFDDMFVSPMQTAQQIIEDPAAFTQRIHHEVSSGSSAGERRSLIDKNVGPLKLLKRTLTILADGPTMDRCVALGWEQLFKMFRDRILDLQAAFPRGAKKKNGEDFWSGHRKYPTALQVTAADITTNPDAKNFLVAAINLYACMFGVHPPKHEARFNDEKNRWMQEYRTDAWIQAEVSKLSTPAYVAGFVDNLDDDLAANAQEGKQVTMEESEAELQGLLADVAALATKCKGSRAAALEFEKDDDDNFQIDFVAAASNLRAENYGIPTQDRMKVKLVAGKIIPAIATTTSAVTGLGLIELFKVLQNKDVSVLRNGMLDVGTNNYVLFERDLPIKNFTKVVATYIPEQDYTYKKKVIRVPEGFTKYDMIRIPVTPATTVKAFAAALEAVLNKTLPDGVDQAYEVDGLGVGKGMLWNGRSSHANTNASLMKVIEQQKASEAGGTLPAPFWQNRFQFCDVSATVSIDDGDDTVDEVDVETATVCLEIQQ
# [3] = biological target: AMP-activated protein kinase, AMPK (Homo sapiens) (UniProt P54646+O43741+P54619+Q9UGJ0+Q9Y478+Q13131+Q9UGI9); test: AMP-dependent Kinase enzyme assay. An in vitro enzyme assay that detects ADP turnover that is directly proportional to AMPK activity. This uses naive AMPK that is activated during the assay with MK-8722; type: functional; conditions: 30 µM
# [4] = biological target: Sialic acid-binding Ig-like lectin 9 (Homo sapiens) (UniProt Q9Y336); test: Hs-Siglec9 ALPHAscreen SOP 20170721; conditions: 10 µM
# Chain of Sialic acid-binding Ig-like lectin 9 (Homo sapiens) (Q9Y336 whole entry): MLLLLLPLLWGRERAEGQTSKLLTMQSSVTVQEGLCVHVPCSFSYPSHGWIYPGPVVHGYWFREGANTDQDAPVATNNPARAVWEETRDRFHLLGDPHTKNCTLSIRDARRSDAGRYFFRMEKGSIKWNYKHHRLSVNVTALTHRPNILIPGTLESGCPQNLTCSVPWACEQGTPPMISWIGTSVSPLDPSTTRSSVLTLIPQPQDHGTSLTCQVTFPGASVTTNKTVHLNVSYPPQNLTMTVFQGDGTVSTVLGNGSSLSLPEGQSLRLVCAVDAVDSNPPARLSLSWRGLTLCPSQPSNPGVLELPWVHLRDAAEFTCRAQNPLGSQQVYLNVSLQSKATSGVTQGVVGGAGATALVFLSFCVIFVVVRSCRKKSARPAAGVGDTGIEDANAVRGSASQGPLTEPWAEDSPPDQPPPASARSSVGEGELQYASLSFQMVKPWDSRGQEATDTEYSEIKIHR
# [5] = system: Trypanosoma cruzi; test: Trypanosoma cruzi phosphomannomutase and mannose-1-phosphate guanylyltransferase assay; type: functional; conditions: 10 µM
# [6] = biological target: T2, Arginase-2, mitochondrial (Homo sapiens) (UniProt P78540); test: in vitro enzyme assay to detect the production of urea directly proportional to the activity of Arginase II; type: functional; conditions: 33.3 µM; also: in the data most compounds retested in dose-response had high values
# T2 sequence (whole entry): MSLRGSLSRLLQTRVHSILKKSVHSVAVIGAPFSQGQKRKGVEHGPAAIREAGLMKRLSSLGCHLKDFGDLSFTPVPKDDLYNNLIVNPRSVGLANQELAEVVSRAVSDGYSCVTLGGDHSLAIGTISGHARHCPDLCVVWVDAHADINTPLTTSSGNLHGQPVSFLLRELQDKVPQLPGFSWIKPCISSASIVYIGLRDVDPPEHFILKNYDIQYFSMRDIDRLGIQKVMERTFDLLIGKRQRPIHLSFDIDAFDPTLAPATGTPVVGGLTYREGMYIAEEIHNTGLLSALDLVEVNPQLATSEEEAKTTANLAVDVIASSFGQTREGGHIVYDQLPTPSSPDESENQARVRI
# [7] = biological target: T3, Proteasome subunit beta (Trypanosoma cruzi) (UniProt O96673); test: Trypanosoma cruzi proteasome chymotrypsin-like activity (TcProtChymo) assay.; also: in the data most compounds retested in dose-response had high values; type: functional; conditions: 9.37 µM
# T3 sequence (whole entry): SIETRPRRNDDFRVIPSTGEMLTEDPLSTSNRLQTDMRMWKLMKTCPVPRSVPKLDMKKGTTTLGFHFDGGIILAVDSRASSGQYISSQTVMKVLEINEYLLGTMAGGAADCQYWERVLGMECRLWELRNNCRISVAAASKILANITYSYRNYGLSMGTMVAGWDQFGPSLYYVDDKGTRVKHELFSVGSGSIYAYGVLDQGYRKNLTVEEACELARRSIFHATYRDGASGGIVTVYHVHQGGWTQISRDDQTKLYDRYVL
# [8] = species on record: Homo sapiens; test: To identify inhibition of the IFN signalling (Jak-Stat) pathway via expression of an eGFP reporter gene under the control of an IFN-stimulated response element (ISRE) containing MxA promoter.; type: functional; conditions: 30 µM
# [9] = biological target: T4, Tyrosyl-tRNA synthetase, putative (Trypanosoma cruzi (strain CL Brener)) (UniProt Q4DSP6); test: Trypanosoma cruzi tyrosyl tRNA synthetase (TcYRS) _High Tyrosine SOP; type: functional; conditions: 30 µM; also: in the data most compounds retested in dose-response had high values
# T4 sequence (whole entry): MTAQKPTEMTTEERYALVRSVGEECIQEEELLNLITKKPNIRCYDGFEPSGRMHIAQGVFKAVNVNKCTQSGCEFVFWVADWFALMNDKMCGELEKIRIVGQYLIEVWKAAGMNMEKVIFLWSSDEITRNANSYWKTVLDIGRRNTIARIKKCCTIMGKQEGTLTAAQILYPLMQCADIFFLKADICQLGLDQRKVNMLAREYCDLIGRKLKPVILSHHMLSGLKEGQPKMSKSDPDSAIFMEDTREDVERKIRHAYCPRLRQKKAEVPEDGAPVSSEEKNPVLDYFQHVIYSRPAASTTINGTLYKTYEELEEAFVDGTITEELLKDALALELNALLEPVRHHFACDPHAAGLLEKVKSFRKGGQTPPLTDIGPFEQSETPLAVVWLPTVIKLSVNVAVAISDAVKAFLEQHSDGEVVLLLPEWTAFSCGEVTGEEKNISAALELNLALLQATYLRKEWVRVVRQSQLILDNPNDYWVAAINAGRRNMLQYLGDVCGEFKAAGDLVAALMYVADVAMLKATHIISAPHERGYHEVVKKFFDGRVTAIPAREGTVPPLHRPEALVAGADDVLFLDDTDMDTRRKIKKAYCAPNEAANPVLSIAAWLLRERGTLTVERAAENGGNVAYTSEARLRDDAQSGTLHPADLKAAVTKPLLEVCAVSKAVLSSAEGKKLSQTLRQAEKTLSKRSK
# [10] = biological target: T4, Tyrosyl-tRNA synthetase, putative (Trypanosoma cruzi (strain CL Brener)); test: Trypanosoma cruzi tyrosyl tRNA synthetase (TcYRS) SOP; type: functional; conditions: 30 µM
# [11] = biological target: Chromo domain-containing protein 1 (Saccharomyces cerevisiae (strain ATCC 204508 / S288c) (Baker's yeast)) (UniProt P32657); test: ScCHD-1 Enzyme Inhibition Assay; type: functional; conditions: 30 µM; also: in the data most compounds retested in dose-response had high values
# Chain of Chromo domain-containing protein 1 (Saccharomyces cerevisiae (strain ATCC 204508 / S288c) (Baker's yeast)) (P32657 whole entry, the tested form may be a part): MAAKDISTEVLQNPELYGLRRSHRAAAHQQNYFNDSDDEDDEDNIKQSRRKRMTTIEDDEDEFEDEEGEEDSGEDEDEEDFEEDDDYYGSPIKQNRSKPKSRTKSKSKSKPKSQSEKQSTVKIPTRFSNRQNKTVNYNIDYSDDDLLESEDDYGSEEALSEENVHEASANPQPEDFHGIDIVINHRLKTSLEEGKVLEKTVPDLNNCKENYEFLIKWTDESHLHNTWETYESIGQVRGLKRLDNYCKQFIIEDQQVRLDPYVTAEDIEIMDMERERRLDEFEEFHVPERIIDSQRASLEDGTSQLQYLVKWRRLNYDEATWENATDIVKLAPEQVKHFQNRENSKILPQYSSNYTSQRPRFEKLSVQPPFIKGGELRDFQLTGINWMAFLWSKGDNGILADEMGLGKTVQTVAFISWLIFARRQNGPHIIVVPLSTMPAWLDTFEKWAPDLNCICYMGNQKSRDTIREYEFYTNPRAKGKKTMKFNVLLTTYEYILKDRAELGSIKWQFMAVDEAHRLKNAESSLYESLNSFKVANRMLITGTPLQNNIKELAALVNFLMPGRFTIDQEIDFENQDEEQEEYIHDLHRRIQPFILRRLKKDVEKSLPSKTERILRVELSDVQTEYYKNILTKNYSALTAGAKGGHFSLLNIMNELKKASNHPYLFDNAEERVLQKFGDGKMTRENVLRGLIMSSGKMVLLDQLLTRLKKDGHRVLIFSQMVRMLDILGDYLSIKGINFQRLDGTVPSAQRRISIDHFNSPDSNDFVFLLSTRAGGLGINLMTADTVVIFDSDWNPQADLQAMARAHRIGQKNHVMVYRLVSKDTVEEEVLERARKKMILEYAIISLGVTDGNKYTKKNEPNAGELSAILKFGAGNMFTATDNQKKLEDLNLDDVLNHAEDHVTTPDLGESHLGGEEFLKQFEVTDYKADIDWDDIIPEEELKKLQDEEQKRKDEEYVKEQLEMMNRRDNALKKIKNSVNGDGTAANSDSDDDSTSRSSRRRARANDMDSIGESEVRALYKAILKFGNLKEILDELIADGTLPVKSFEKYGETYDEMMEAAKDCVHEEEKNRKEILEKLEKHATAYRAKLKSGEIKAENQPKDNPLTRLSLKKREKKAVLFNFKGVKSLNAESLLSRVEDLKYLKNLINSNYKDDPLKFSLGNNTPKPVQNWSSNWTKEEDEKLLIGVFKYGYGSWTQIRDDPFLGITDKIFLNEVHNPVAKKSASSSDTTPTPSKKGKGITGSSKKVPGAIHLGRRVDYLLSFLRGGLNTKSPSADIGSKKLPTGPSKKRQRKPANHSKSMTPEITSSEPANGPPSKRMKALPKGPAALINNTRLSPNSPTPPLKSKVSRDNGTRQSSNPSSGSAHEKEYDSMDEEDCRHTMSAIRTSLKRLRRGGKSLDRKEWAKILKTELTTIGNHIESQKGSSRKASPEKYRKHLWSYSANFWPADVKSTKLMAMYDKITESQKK
SMILES,Percent Effect [1] [%],Percent Effect [2] [%],Percent Effect [3] [%],Percent Effect [4] [%],Percent Effect [5] [%],Percent Effect [6] [%],Percent Effect [7] [%],Percent Effect [8] [%],Percent Effect [9] [%],Percent Effect [10] [%],Percent Effect [11] [%]
CCCc1n[nH]c(C2CN(CCCS(C)(=O)=O)CCO2)n1 (configuration not stated),-5.31,11.4,0.105,-1.3,1.13,2.37,14.1,1.09,5.21,10.1,-22.8
CC(=O)N1CC(Cc2nccc3ccn(C)c23)C1,-2.79,24,0.304,-7.93,1.18,3.96,22.6,1.82,1.06,16.7,-6.59
N#Cc1ccc(F)c(CN2CCCC2Cn2cnc3ccccc32)c1 (configuration not stated),-4.77,-5.41,-0.578,-0.466,-3.81,-0.924,6.46,22.9,1.98,-6.1,5.03
CCCS(=O)(=O)N1CCC2(CN(c3ccsc3)C(=O)CN2C)C1 (configuration not stated),-3.95,8.11,-1,-0.171,2.34,5.83,10.6,-4.15,9.9,6.1,-1.58
CC(C)N(CC(N)=O)Cc1csc(COc2ccc(F)cc2)n1,-3.17,25.3,-6.77,1.71,7.65,-4.18,8.76,63.8,5.42,24.1,-4.66
CCc1cc(=O)[nH]c2nnc(SCC(=O)OC)n12,0.274,16.4,-5.37,-14.2,3.72,18.2,15.6,-0.951,6.45,17.5,-6.44
Cc1cnn(CC2CN(Cc3nnc(-c4occc4C)o3)CCO2)c1 (configuration not stated),-3.52,10.8,142,-3.99,3.06,-0.924,-0.898,16,7.92,23.2,-5.94
Cc1cnn(CC2CN(CCN3CCCC3=O)CCO2)c1 (configuration not stated),-6.18,5.41,-4.61,8.1,8.7,0.744,7.3,-3.36,-3.23,11.1,-4.96
CCN1CCN(C(=O)C(C)N2CCN(Cc3nccn3C)CC2)CC1 (configuration not stated),-3.29,2.7,-1.16,6.16,6.59,-4.99,1.08,-7.4,0.99,3.66,2.46
Cc1cc(C)cc(C2(C(=O)NC(C)Cn3ccnc3)CC2)c1 (configuration not stated),-2.27,25.3,-10.3,0.0554,3.31,-4.56,14.3,-5.91,8.37,24.1,-10.8
C[C@@H]1CN(C(=O)c2ccc(C#N)nc2)C[C@@]1(O)C1CC1,-4.79,13.5,-4.57,30.4,9.65,-1.91,5,1.76,2.65,14.6,-12.3
CCN(Cc1ccc2c(c1)OCO2)Cc1nc(C)no1,2.35,18.9,-7.63,-8.65,-8.96,2.4,14.9,18.6,4.43,6.17,-4.89
CC(C)NC(=O)N1CCC2(CC(C(=O)NCc3cccnc3)=NO2)C1 (configuration not stated),-0.964,2.67,4.37,10.3,-5.99,-2.69,8.89,8.43,-3.12,0,1.61
O=C1COC2(CCN(Cc3ccoc3)CC2)CN1c1ccsc1,0.00228,18.7,6.94,-2.69,-0.591,1.63,14.4,-27.3,7.45,11.5,-2.01
CC(C)CC(=O)N1CCCn2cnc(CN3CCCC3=O)c2C1,-3.7,0,-0.875,-3.33,-3.23,1.74,-0.429,-1.05,2.15,6.17,-0.173
CCc1noc(C(C)N2CCC(NC(=O)c3ccc(C)s3)CC2)n1 (configuration not stated),-3.18,7.79,2.15,19.9,2.65,2.76,12.3,17.6,4.3,11.1,-0.98
Cc1nc(C)n(CC2CN(c3nnc(C)c(C)c3C#N)CCO2)n1 (configuration not stated),-5.18,7.89,1.44,6.73,1.13,2.68,8.52,1.18,7.35,12.2,0.234
CCn1ncnc1C(C)NC(=O)C1CCN(C(C)C)CC1 (configuration not stated),-3.72,5.41,-4.36,22.1,0.0978,2.73,15,-2.01,9.68,21,-5.24
Cn1cccc1C(=O)N1CCN(Cc2ccncc2)c2ncccc2C1,1.82,13.3,9.01,8.59,-4.83,-57.2,12.1,13.8,8.33,10,-5.07
CC(NC(=O)COc1nc(C(C)(C)C)no1)c1ccco1 (configuration not stated),-6.83,2.7,5.6,2.63,4.25,2.86,3.45,-3.88,4.76,9.76,-1.56
O=C(Cn1cnc(NC(=O)CC2CCCC2)n1)NCc1ccccc1,-6.6,15.8,-2.47,8.52,9.96,-1.53,2.84,11.9,6.37,17.1,-12.2
Cc1ccc(C(=O)N2Cc3ccccc3C2)cc1N1CCNC1=O,-6.25,2.67,0.516,9.14,7.89,-3.12,16.2,-13.9,7.1,13.6,-6.92
